# Bioassay records deposited in PubChem by Broad Institute.
# Not all results are given here.
# aSyn 5UTR act: Activators working through SNCA 5'UTR binding (MLPCN); alpha-synuclein 5'UTR reporter, activators screen; activity score, % (tested at 7.5 µM), hits read low; hit rate 7.1% among 300,000; in the data active = activity score below about -60%
# * marks the source's active call; other numbers are inactive results.
SMILES,aSyn 5UTR act
O=[N+]([O-])c1ccc(C2=Nc3cc(Cl)ccc3OC2)cc1,-149*
O=C(Nc1cc(F)c(Br)cc1F)c1ccc(Cl)cc1,-152*
O=C(Cc1cccs1)N/N=C/C=C\c1ccco1,-78*
CCn1cc(C(=O)NCCCN(C)C)c(=O)c2cc(F)c(N3CCN(C)CC3)cc21,-65*
CS(=O)(=O)c1sc(C#N)c2c1C(=O)CC(c1ccccc1)C2 (stereo not given),81
O=C(COC(=O)c1ccc(O)cc1O)c1ccc(Cl)cc1,-96*
O=C(/C=C/c1ccccc1)/C=C/c1ccccc1,-112*
COc1ccccc1NC(=S)NNC(=O)c1ccccc1,-101*
COc1c(C(=O)Nc2nnc(C3CC3)s2)csc1Cl,-97*
N/C(=N\OC(=O)c1ccc(F)cc1)c1ccccc1,-298*
COc1ccccc1N=C(C)C1=C(O)CC(c2ccccc2)CC1=O (stereo not given),122
COc1cc(/C=N/NC(=O)Nc2cccc3nsnc23)cc(OC)c1OC,-89*
COc1ccc(OCc2cc(C(=O)N3CCCCCC3)no2)c(Cl)c1,-90*
CCc1ccc2oc(-c3cc(N=Cc4cccc(OC)c4O)ccc3O)nc2c1,-146*
CCOC(=O)C(NC(=O)CCl)(Nc1sc(C)c(CC)c1C#N)C(F)(F)F (stereo not given),-75*
COc1nc(C)nc2c1sc1nc3c(cc12)COC(C)(C)C3,-145*
O=[N+]([O-])c1ccc(-c2cnc3ccccc3n2)cc1,-124*
Cc1cccn2cc(-c3ccc(F)cc3)nc12,-88*
CC(C)C(=O)Nc1cccc(NC(=S)NC(=O)c2ccc3c(c2)OCO3)c1,-158*
O=C1Nc2ccccc2S/C1=C\C(=O)N1CCCC1,-140*
CCc1ccc(NC(=O)c2ccc3nc(N)sc3c2)cc1,-131*
COc1ccc2oc(-c3ccc(C)c(NC(=O)CSc4ccc(Cl)cc4)c3)nc2c1,-133*
CN(C)c1ccc(/C=C2/SC(=O)N(CCN=C3NS(=O)(=O)c4ccccc43)C2=O)cc1,-66*
O=c1oc(Nc2cccc(F)c2)nc2ccccc12,-64*
COc1cc(/C=C2/C(=N)N3C=CSC3=NC2=O)ccc1OCCCOc1ccccc1C,-118*
SMILES,aSyn 5UTR act
CC(C)C(=O)Nc1ccc(NC(=O)c2ccco2)cn1,-86*
COc1ccc(/C=N/Nc2ncccc2[N+](=O)[O-])c(OC)c1,-122*
N/C(=N\OC(=O)c1ccc2c(c1)OCO2)c1cccc(Br)c1,-146*
COc1ccc(N/C=C\C(=O)c2ccc3c(c2)OCO3)cc1,-264*
CC1=C(C(=O)Nc2ccccn2)C(c2ccc(Cl)cc2)NC(=S)N1 (stereo not given),-122*
O=[N+]([O-])c1ccc(/C=N/N/C(=N/c2ccccn2)c2ccccn2)cc1,-125*
CC(=O)c1cccc(NC(=O)NC2CCCCCCC2)c1,-70*
O=C1c2ccccc2C(Nc2ccc3c(c2)OCCO3)N1c1ccc(Cl)cn1 (stereo not given),-76*
COc1ccc(-c2cn3c(C)c(C(=O)NC(C)C)sc3n2)cc1,-78*
CC(C)CCNC(=O)c1cc2c(=O)n3ccccc3nc2s1,-146*
CCCCCN1CC(O)=C(c2nc3ccccc3[nH]2)C1=N,-117*
COc1ccc(/C=N/NC(=O)c2cccs2)c2ccccc12,-62*
COc1cccc(C(=O)Nc2ccc(C3CC3(Cl)Cl)cc2)c1 (stereo not given),-169*
COCCn1c(C)cc(C(=O)COC(=O)c2cncc(Br)c2)c1C,-121*
Cc1ccc(NC(=S)N2CCCC2)cc1,-64*
CC(=O)c1ccc(OCC(=O)c2cc(C)n(-c3ccc4c(c3)OCO4)c2C)cc1,-65*
COc1ccccc1C(=O)Nc1ccc2c(c1)nc(CCNC(C)=O)n2C,-73*
Cc1ccc(NC(=O)C2CCCN(c3ncccn3)C2)cc1C (stereo not given),-125*
Fc1ccccc1/C=N/Nc1nc2ccccc2o1,-200*
CCOC(=O)C1CCN(c2ncnc3c(C)csc23)CC1,-69*
CCCCCOc1ccc(CSc2n[nH]c(C)n2)cc1,-171*
COc1ccc(C(=O)N/N=C(\C)c2cccc(NC(=O)c3ccc(F)cc3)c2)c(OC)c1,-66*
Cc1cc(C(=O)N/N=C/c2c(C)nn(-c3ccccc3)c2C)c(C)o1,-69*
O=[N+]([O-])c1ccc(/C=C2\CCC(C3=CCCC3)=C2N2CCOCC2)cc1,-74*
CCOC(=O)c1sc(-c2ccccn2)nc1C,-125*
SMILES,aSyn 5UTR act
Cc1c(C(=O)NC2=NCCS2)oc2ccccc12,-62*
COc1ccccc1Nc1nc(Cl)c(C=O)s1,-104*
CCOc1ccc(NC(=O)c2ccccc2-c2ccccc2C(=O)O)cc1,-63*
COc1cc(C)ccc1OCCOc1c(C)cccc1Cl,-108*
Cc1cc2c(C)nc(-c3ccccc3)nc2o1,-167*
Cc1nc(-c2ccc(C(=O)Nc3ccccc3F)cc2)cs1,92
COc1ccc2c(c1)c(/C=N/Nc1nc3ccccc3[nH]1)c(C)n2C,-115*
CCc1nc(-c2cc3ccc(C)cc3[nH]c2=O)no1,-84*
O=C(Nc1ccc(N2CCCCC2)cc1)c1cccnc1,-149*
COc1ccc(OCC(=O)Nc2ccccc2O)cc1,-160*
O=C(CC1OC(=O)c2ccccc21)c1ccco1 (stereo not given),-75*
Cc1nc2ccccc2nc1N/N=C/c1ccc(O)cc1,-87*
CCc1ccc2oc(C(=O)Nc3nonc3C)c(C)c2c1,-138*
Cc1ccc2c(c1)COc1c3ccc(C(=O)NCCO)cc3nn1-2,-158*
CC(=O)Nc1ccc(-c2csc(Nc3cc(C)ccn3)n2)cc1,-101*
CCOc1ccc(NC(=O)c2ccccc2SC)cc1,-110*
Cc1ccc2nc(NC(=O)CCCC(=O)O)sc2c1,102
CC1=C(C(=O)Nc2ccccn2)C(c2ccc(Br)cc2)NC(=S)N1 (stereo not given),-106*
Cc1cccc(Cn2c(O)c(N=NC(=S)Nc3ccccc3F)c3ccccc32)c1,61
Cc1ccc(C(=O)c2oc3ccc(Cl)cc3c2NC(=O)CN2CCN(C)CC2)cc1,-108*
CC(=O)NC(=S)Nc1ccc(NC(=O)COc2ccc(Cl)cc2Cl)cc1,-62*
CN1Cc2cc(C(=O)c3cc(Cl)cc(CSc4ncccn4)c3O)cnc2NC1=O,79
Nc1nc(CSC(=S)N2CCOCC2)nc(Nc2ccc(F)cc2)n1,-70*
O=C(Cc1n[nH]c(=O)c2ccccc12)OCC(=O)c1ccc2c(c1)OCCO2,80
Cc1ccsc1C(=O)OCC(=O)N1CCc2ccccc2C1,-126*
SMILES,aSyn 5UTR act
O=C(Nc1ccc2c(c1)CCC2)c1cnc(Cl)c(Cl)c1,-190*
C(=N\Nc1ncnc2nc[nH]c12)/c1cccs1,-69*
CC(=O)c1sc(NC(=O)c2ccccc2)nc1-c1ccccc1,-139*
Cc1ccc(-c2nn(-c3ccccc3)cc2C(=O)Nc2ccc(C)c(S(=O)(=O)N3CCOCC3)c2)cc1,-110*
C=CCN1CCN(C(=O)CSc2ccccc2)CC1,-103*
CCOC(=O)c1oc2ccccc2c1N,-90*
COc1ccc(/C=C2\CN(Cc3ccccc3)C/C(=C\c3ccc(OC)cc3OC)C2=O)c(OC)c1,-68*
Cc1nn(C(C)(C)C)c(C)c1/C=N/OC(=O)Nc1ccc(Cl)cc1,94
COC(=O)c1cccc(NC(=O)C2COc3ccccc3O2)c1 (stereo not given),-137*
Cc1ccc(-c2noc(-c3ccoc3C)n2)cc1,-186*
Cc1nc2sc(C(=O)c3ccccc3)c(N)c2c(C)c1C,-68*
CCc1ccc(CCC(=O)Nc2ccc(Cl)cc2)o1,-67*
O=[N+]([O-])c1cccnc1NCCc1c[nH]c2ccccc12,-123*
CC1=Nc2cc(C(=O)NCc3ccco3)ccc2Sc2ccc(C)cc21,101
